Experimental data as given in a collection of fitness landscapes (doi:10.1126/science.1257360).
The full ranking holds about 140,000 sequences; the median of “enrichment ratio after two sorts for PhoP signalling” is about 0, and the highest 2% start at about 11. Shown is part of a subset that was picked to be rich in the highest values.

B1: PhoQ; a variant is named by its letters at X, in order, P23837 (parent)
chain: MKKLLRLFFPLSLRVRFLLATAAVVLVLSLAYGMVALIGYSVSFDKTTFRLLRGESNLFYTLAKWENNKLHVELPENIDKQSPTMTLIYDENGQLLWAQRDVPWLMKMIQPDWLKSNGFHEIEADVNDTSLLLSGDHSIQQQLQEVREDDDDAEMTHSVAVNVYPATSRMPKLTIVVVDTIPVELKSSYMVWSWFIYVLSANLLLVIPLLWVAAWWSLRPIEALAKEVRELEEHNRELLNPATTRELTSLVRNLNRLLKSERERYDKYRTTLTDLTHSLKTPLXXLQXXLRSLRSEKMSVSDAEPVMLEQISRISQQIGYYLHRASMRGGTLLSRELHPVAPLLDNLTSALNKVYQRKGVNISLDISPEISFVGEQNDFVEVMGNVLDNACKYCLEFVEISARQTDEHLYIVVEDDGPGIPLSKREVIFDRGQRVDTLRPGQGVGLAVAREITEQYEGKIVAGESMLGGARMEVIFGRQHSAPKDE

Variants of: B1
Assay: enrichment ratio after two sorts for PhoP signalling (ratio (wild type AVST 3.29)); higher = more functional
Details: with PhoP (E. coli)

Variant | enrichment ratio
RRYY | ≤ 0.25
YGSL | ≤ 0.25
NGLA | ≤ 0.25
AGLS | 13.8
AGLA | 4.99
NGLT | ≤ 0.25
ECEP | 15.1
RGLT | ≤ 0.25
TGLT | 13.5
IPEP | ≤ 0.25
AGLT | 7.3
RGLA | ≤ 0.25
TGLA | 27.5
RYEP | ≤ 0.25
VHMY | ≤ 0.25
LARA | ≤ 0.25
WQQI | ≤ 0.25
FPEF | ≤ 0.25
IHDS | ≤ 0.25
DVNT | ≤ 0.25
NGLN | ≤ 0.25
KSWI | ≤ 0.25
EHHK | 14.4
WIWI | ≤ 0.25
EHHF | ≤ 0.25
RGLS | ≤ 0.25

Variant | enrichment ratio
NGLS | ≤ 0.25
EHHE | ≤ 0.25
TGLN | 25.4
TGLS | 14.9
CFLN | ≤ 0.25
TGWI | 26.1
FPGM | ≤ 0.25
LGWH | ≤ 0.25
GMYH | ≤ 0.25
PFMM | ≤ 0.25
RQLT | ≤ 0.25
HMPW | ≤ 0.25
GHLA | ≤ 0.25
DNNV | ≤ 0.25
TWFG | ≤ 0.25
WQAF | ≤ 0.25
YTAW | ≤ 0.25
KYAW | ≤ 0.25
SIAW | 16.5
STAW | 13.1
WIAW | ≤ 0.25
SQAW | ≤ 0.25
FGTC | ≤ 0.25
RLLI | ≤ 0.25
DHVP | ≤ 0.25
CTSI | 19.6

Variant | enrichment ratio
ITSI | ≤ 0.25
LTSI | ≤ 0.25
KQSI | ≤ 0.25
YTSI | ≤ 0.25
TTSI | 17.1
PECL | ≤ 0.25
DRWN | ≤ 0.25
TETT | 25.2
METT | 13
QETT | ≤ 0.25
MFTT | ≤ 0.25
MHTT | ≤ 0.25
NETT | ≤ 0.25
DEMI | ≤ 0.25
SQNC | ≤ 0.25
EVAF | ≤ 0.25
GNFR | ≤ 0.25
PGNR | ≤ 0.25
RASR | ≤ 0.25
SEIS | 8.01
SEAV | 13.6
STAV | 5.94
SPIA | ≤ 0.25
SEIV | 18.7
SEWV | 0.784
SEAE | 5.82

Variant | enrichment ratio
SERC | ≤ 0.25
SEIA | 13.7
MEIC | 11
DDIA | ≤ 0.25
SEIC | 32.9
DHWR | ≤ 0.25
MSEQ | ≤ 0.25
LCAF | ≤ 0.25
MMGP | ≤ 0.25
YYDN | ≤ 0.25
PLDS | ≤ 0.25
NPKR | ≤ 0.25
FGMH | ≤ 0.25
SQIG | 9.99
DDIY | ≤ 0.25
KYIY | ≤ 0.25
SFFV | ≤ 0.25
SEIG | 13.1
SEPV | ≤ 0.25
SPIG | ≤ 0.25
SEIY | 21.5
SEMV | 23.8
SEEV | 1.98
SEMW | ≤ 0.25
SEFV | 11.8
KQPW | ≤ 0.25

Variant | enrichment ratio
DFRP | ≤ 0.25
WSND | ≤ 0.25
AMAT | 3.36
YYEG | ≤ 0.25
ESCY | ≤ 0.25
SRIC | ≤ 0.25
LWNH | ≤ 0.25
LGQL | ≤ 0.25
QDGH | ≤ 0.25
KQCM | ≤ 0.25
DWCM | ≤ 0.25
FQCM | 10.7
HECM | 24
EQCM | ≤ 0.25
HECK | ≤ 0.25
HFCM | 1.37
IQCM | ≤ 0.25
SNCM | 11.2
NQCM | ≤ 0.25
TQCM | 33.7
SQCM | 19.2
SQKE | ≤ 0.25
PCCP | ≤ 0.25
PFFR | ≤ 0.25
LMAE | ≤ 0.25
MLGA | ≤ 0.25

Variant | enrichment ratio
SMKT | ≤ 0.25
AWAS | ≤ 0.25
IGQR | ≤ 0.25
DAQH | ≤ 0.25
MTHG | ≤ 0.25
QEHG | 11.2
STHG | ≤ 0.25
MEHG | 11.9
YYHG | ≤ 0.25
QPHG | ≤ 0.25
HDSR | ≤ 0.25
DTEC | ≤ 0.25
LQRA | ≤ 0.25
AIQG | ≤ 0.25
YGYF | ≤ 0.25
GGAK | ≤ 0.25
NGRQ | ≤ 0.25
NQCL | ≤ 0.25
SNPN | ≤ 0.25
SNNN | 16.8
SNMN | 22.4
IQCL | ≤ 0.25
SNVN | 13.3
